Experimental data as given in PubChem BioAssay (NCATS).
Results filed as inconclusive are left out. The source made the active and inactive calls. Unless noted, calls come from the whole dose curve.

Columns and labels:
[1] = qHTS for Inhibitors of the Functional Ribonucleoprotein Complex (vRNP) of Lassa (LASV) Arenavirus: LASV Primary Screen - GLuc reporter signal (AID 1347082; calls by dose curve; tested in HEK293 reporter line; note: series mostly up to about 57 µM; nearly all actives have a fitted effect of over 60% in size)
[2] = qHTS for Inhibitors of the Functional Ribonucleoprotein Complex (vRNP) of Lassa (LASV) Arenavirus: Viability assay - alamar blue signal for LASV Primary Screen (AID 1347083; calls by dose curve; tested in HEK293 reporter line; note: series mostly up to about 57 µM; nearly all actives have a fitted effect of over 80% in size)
[3] = qHTS for Inhibitors of the Functional Ribonucleoprotein Complex (vRNP) of Lymphocytic Choriomeningitis Arenaviruses (LCMV): Viability assay - alamar blue signal for LCMV Primary Screen (AID 1347085; calls by dose curve; tested in HEK293 reporter line; note: series mostly up to about 57 µM; nearly all actives have a fitted effect of over 80% in size)
[4] = target: Nucleoprotein (Lymphocytic choriomeningitis virus (strain Armstrong)) (UniProt P09992); experiment: qHTS for Inhibitors of the Functional Ribonucleoprotein Complex (vRNP) of Lymphocytic Choriomeningitis Arenaviruses (LCMV): LCMV Primary Screen - GLuc reporter signal (AID 1347086); note: series mostly up to about 57 µM; nearly all actives have a fitted effect of over 70% in size
[5] = qHTS of pediatric cancer cell lines to identify multiple opportunities for drug repurposing: Primary screen for SJ-GBM2 cells (AID 1347091; active = well fitted curve in the direction sought with a large enough effect; an effect the other way counts as inactive or inconclusive)
Outline: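 Eight- or eleven-point concentration series, 48 h treatment at 37 degrees C in growth media; readout CellTiter-Glo luminescence. Potency and efficacy were taken from the concentration-response curves.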

[6] = qHTS of pediatric cancer cell lines to identify multiple opportunities for drug repurposing: Primary screen for BT-37 cells (AID 1347094; active = well fitted curve in the direction sought with a large enough effect; an effect the other way counts as inactive or inconclusive; note: series mostly up to about 57 µM)
Outline: (§1)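 Primary screen of approved and investigational compounds on cells in growth media at 37 degrees C, 5% CO2. MIPE set at 11-point and NPC set at 8-point dilutions; viability scored by ATP-based luminescence at 48 hours.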

[7] = qHTS of pediatric cancer cell lines to identify multiple opportunities for drug repurposing: Primary screen for NB-EBc1 cells (AID 1347095; active = well fitted curve in the direction sought with a large enough effect; an effect the other way counts as inactive or inconclusive)
Outline: as §1

[8] = qHTS of pediatric cancer cell lines to identify multiple opportunities for drug repurposing: Primary screen for U-2 OS cells (AID 1347096; active = well fitted curve in the direction sought with a large enough effect; an effect the other way counts as inactive or inconclusive; note: nearly all actives have a fitted effect of over 50% in size)
Outline: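 Cells (500-1,000/well) in growth media were settled 5 h at 37 degrees C, then given compounds for 48 h. Viability was read as CellTiter-Glo luminescence. Primary runs used MIPE at 11 points (0.78 nM-46 µM) and NPC at 8 points (0.59 nM-46 µM); follow-ups used 11 points.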

[9] = qHTS of pediatric cancer cell lines to identify multiple opportunities for drug repurposing: Primary screen for Saos-2 cells (AID 1347097; active = well fitted curve in the direction sought with a large enough effect; an effect the other way counts as inactive or inconclusive; note: nearly all actives have a fitted effect of over 40% in size)
Outline: as §1

[10] = qHTS of pediatric cancer cell lines to identify multiple opportunities for drug repurposing: Primary screen for SK-N-SH cells (AID 1347098; active = well fitted curve in the direction sought with a large enough effect; an effect the other way counts as inactive or inconclusive;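 note: DMSO served as neutral control and bortezomib at 2.3 µM as positive control; nearly all actives have a fitted effect of over 65% in size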)
Outline: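 Cells (500-1,000/well) rested 5 h, then received compounds for 48 h; metabolically active cells were measured by CellTiter-Glo luminescence. Final concentrations spanned up to 46 µM (MIPE, 11-point) or 0.59 nM-46 µM (NPC, 8-point) in primary screens, 11-point in follow-ups.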

[11] = qHTS of pediatric cancer cell lines to identify multiple opportunities for drug repurposing: Primary screen for NB1643 cells (AID 1347099; active = well fitted curve in the direction sought with a large enough effect; an effect the other way counts as inactive or inconclusive; note: nearly all actives have a fitted effect of over 50% in size)
Outline: as §1

Measured: Potency

Sequence of Nucleoprotein (Lymphocytic choriomeningitis virus (strain Armstrong)) (P09992 whole entry, looked up): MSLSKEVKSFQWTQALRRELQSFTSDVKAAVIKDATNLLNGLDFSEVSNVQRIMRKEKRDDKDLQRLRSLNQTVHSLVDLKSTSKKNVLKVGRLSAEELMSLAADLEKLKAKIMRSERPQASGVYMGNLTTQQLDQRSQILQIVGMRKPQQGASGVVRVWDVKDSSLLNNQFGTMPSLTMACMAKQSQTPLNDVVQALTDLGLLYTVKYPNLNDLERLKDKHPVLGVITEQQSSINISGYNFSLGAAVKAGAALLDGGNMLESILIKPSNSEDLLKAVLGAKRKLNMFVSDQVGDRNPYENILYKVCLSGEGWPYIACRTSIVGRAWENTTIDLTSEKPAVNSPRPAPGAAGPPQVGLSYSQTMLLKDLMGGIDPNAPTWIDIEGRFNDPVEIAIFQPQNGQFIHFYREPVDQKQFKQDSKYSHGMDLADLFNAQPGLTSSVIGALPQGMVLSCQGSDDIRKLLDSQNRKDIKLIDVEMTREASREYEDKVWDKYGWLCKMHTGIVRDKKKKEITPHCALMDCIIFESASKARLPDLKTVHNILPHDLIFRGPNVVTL

O=C(O)CCC(=O)c1ccc(-c2ccccc2)cc1
inactive: [1] | [2] | [3] | [4]

CC(C)NCC(O)COc1ccc(COCCOC(C)C)cc1 (centres undefined)
inactive: [1] | [2] | [3] | [4]

CN1CCN(CCCN2c3ccccc3Sc3ccc(S(=O)(=O)N(C)C)cc32)CC1
inactive: [1] | [2] | [3] | [4]

CC(NC(CCc1ccccc1)C(=O)O)C(=O)N1C(=O)N(C)CC1C(=O)O (centres undefined)
inactive: [1] | [2] | [3] | [4]

Nc1c(NC/C=C\COc2cc(CN3CCCCC3)ccn2)c(=O)c1=O
inactive: [1] | [2] | [3] | [4]

CCCC(=O)OC[C@@H](OC(=O)CCC)[C@@H](OC(=O)CCC)[C@H](Cn1c2nc(=O)[nH]c(=O)c-2nc2cc(C)c(C)cc21)OC(=O)CCC
inactive: [1] | [2] | [3] | [4]

OC[C@@H](O)[C@H](O)[C@H](O)[C@@H](O)CO
inactive: [1] | [2] | [3] | [4]

NS(=O)(=O)c1cc2c(cc1Cl)CN(C1CCCCC1)C2=O
inactive: [1] | [2] | [3] | [4]

CN(C)CCCOC1(Cc2ccccc2)CCCCCC1
inactive: [1] | [2] | [3] | [4]

CCOC(=O)OC(C)OC(=O)[C@@H]1N2C(=O)[C@@H](NC(=O)[C@H](N)c3ccccc3)[C@H]2SC1(C)C (some centres undefined)
inactive: [1] | [2] | [3] | [4]

CCN(CCCCOC(=O)c1ccc(OC)c(OC)c1)C(C)Cc1ccc(OC)cc1 (centres undefined)
inactive: [1] | [2] | [3] | [4]

CCCCC/C=C\C/C=C\CCCCCCCC(=O)NC(C)c1ccccc1 (centres undefined)
inactive: [1] | [2] | [3] | [4]

CCCc1nc(C)c2c(=O)[nH]c(-c3cc(S(=O)(=O)N4CCN(CC)CC4)ccc3OCC)nn12
inactive: [1] | [2] | [3] | [4]

Cc1ncc(COP(=O)(O)O)c(C=O)c1O
inactive: [1] | [2] | [3] | [4]

CCCn1cnc2c1c(=O)n(CCCCC(C)=O)c(=O)n2C
inactive: [1] | [2] | [3] | [4]

CCOc1c(N2CCOCC2)cnn(C)c1=O
inactive: [1] | [2] | [3] | [4]

O=C(O)COC(=O)Cc1ccccc1Nc1c(Cl)cccc1Cl
inactive: [1] | [2] | [3] | [4]

CN(C)CCOC(c1ccccc1)c1ccc(Br)cc1 (centres undefined)
inactive: [1] | [2] | [3] | [4]

Clc1ccc(C(Cn2ccnc2)OCc2ccc(Sc3ccccc3)cc2)c(Cl)c1 (centres undefined)
inactive: [1] | [2] | [3] | [4]

Cc1ccc2c(c1)c1c3n2CCNC3CCC1 (centres undefined)
inactive: [1] | [2] | [3] | [4]

NC(=O)C(=O)N/N=C/c1ccc([N+](=O)[O-])o1
inactive: [1] | [2] | [3] | [4]

C#C[C@]1(OC(C)=O)CC[C@H]2[C@@H]3CCC4=C/C(=N/O)CC[C@@H]4[C@H]3CC[C@@]21CC
inactive: [1] | [2] | [3] | [4]

C=CCSCC1Nc2cc(Cl)c(S(N)(=O)=O)cc2S(=O)(=O)N1 (centres undefined)
inactive: [1] | [2] | [3] | [4]

CC(C)OC(=O)c1cc2c(OCC(O)CNC(C)(C)C)cccc2[nH]1 (centres undefined)
inactive: [1] | [2] | [3] | [4]

CCN(CC)CCOC(=O)C1(c2ccccc2)CCCC1
inactive: [1] | [2] | [3] | [4]

O=C1c2ccccc2C(=O)C1c1ccccc1
inactive: [1] | [2] | [3] | [4]

CCCC(=O)O[C@]1(C(=O)CC)CC[C@H]2[C@@H]3CCC4=CC(=O)CC[C@]4(C)[C@H]3[C@@H](O)C[C@@]21C
inactive: [1] | [2] | [3] | [4]

CC(C)(C)NCC(O)COc1cccc2c1CCC(=O)N2 (centres undefined)
inactive: [1] | [2] | [3] | [4]

CCCCC(=O)O[C@]1(C(=O)CO)[C@@H](C)C[C@H]2[C@@H]3CCC4=CC(=O)C=C[C@]4(C)[C@@]3(F)[C@@H](O)C[C@@]21C
inactive: [1] | [2] | [3] | [4]

Cc1cccc(N(C)C(=S)Oc2ccc3ccccc3c2)c1
inactive: [1] | [2] | [3] | [4]

CCOC(=O)C(=O)c1csc(NC=O)n1
inactive: [1] | [2] | [3] | [4]

CN1CCCN(C(c2ccccc2)c2ccc(Cl)cc2)CC1 (centres undefined)
inactive: [1] | [2] | [3] | [4]

CC(C)Cc1ccc(C(C)C(=O)OCc2ccccn2)cc1 (centres undefined)
inactive: [1] | [2] | [3] | [4]

CO/N=C(/C(=O)N[C@@H]1C(=O)N2C(C(=O)O)=C(Cn3nnc(C)n3)CS[C@H]12)c1csc(N)n1
inactive: [1] | [2] | [3] | [4]

O=C1Nc2cc(Cl)ccc2Oc2ccccc21
inactive: [1] | [2] | [3] | [4]

Nc1ccc(S(=O)(=O)Nc2nccs2)cc1
inactive: [1] | [2] | [3] | [4]

C[C@H]1C[C@H]2[C@@H]3CCC4=CC(=O)C=C[C@]4(C)[C@H]3C(=O)C[C@]2(C)[C@@]1(O)C(=O)CO
inactive: [1] | [2] | [3] | [4]

NS(=O)(=O)c1cc(C(=O)O)c(NCc2ccco2)cc1Cl
inactive: [1] | [2] | [3] | [4]

CSc1ccc(C(=O)c2[nH]c(=O)[nH]c2C)cc1
inactive: [1] | [2] | [3] | [4]

CN(C)CCc1c[nH]c2ccc(O)cc12
inactive: all assays above

CCC(C)(C)c1ccc(CC(C)CN2C[C@@H](C)O[C@@H](C)C2)cc1 (some centres undefined)
inactive: [1] | [2] | [3] | [4]

CN(C(=O)CN(CCO)CC(=O)N(C)C(C)(C)Cc1ccccc1)C(C)(C)Cc1ccccc1
inactive: [1] | [2] | [3] | [4]

CN(C)CCCO[C@@H]1[C@H]2OC(C)(C)O[C@H]2O[C@@H]1C(O)CO (some centres undefined)
inactive: [1] | [2] | [3] | [4]

CC1(C)CO[C@@H](CC(=O)O)CN1
inactive: [1] | [2] | [3] | [4]

O=C(CCN1CCN(CCO)CC1)N1c2ccccc2Sc2ccc(C(F)(F)F)cc21
inactive: [1] | [2] | [3] | [4]

CCCCC1(COC(=O)CCC(=O)O)C(=O)N(c2ccccc2)N(c2ccccc2)C1=O
inactive: [1] | [2] | [3] | [4]

C/C(=N/NC(=O)c1ccncc1)C(=O)O
inactive: [1] | [2] | [3] | [4]

C[C@@H](O)[C@H]1C(=O)N2C(C(=O)O)=C([C@H]3CCCO3)S[C@H]12
inactive: [1] | [2] | [3] | [4]

CCCC(=O)O[C@]1(C(=O)CCl)[C@@H](C)C[C@H]2[C@@H]3CCC4=CC(=O)C=C[C@]4(C)[C@@]3(F)C(=O)C[C@@]21C
inactive: [1] | [2] | [3] | [4]

NS(=O)(=O)c1cc2c(cc1Cl)NC(C1CC3C=CC1C3)NS2(=O)=O (centres undefined)
inactive: [1] | [2] | [3] | [4]

C#Cc1ccc(-c2ccccc2F)cc1
inactive: [1] | [2] | [3] | [4]

C#C[C@]1(OC(C)=O)CC[C@H]2[C@@H]3CCC4=C[C@@H](OC(C)=O)CC[C@@H]4[C@H]3CC[C@@]21C
inactive: [1] | [2] | [3] | [4]

Nc1c2c(nc3ccccc13)CCCC2
inactive: [1] | [2] | [3] | [4]
